The text below walks through data of PubChem BioAssay (NCI).

This is part of a sample that, as a whole, favours compounds with a hit. Of some 83,000 tested, about 20% had one in any assay.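 Note: values are percent growth. 100 is the growth of untreated cells, values between 100 and 0 indicate rising inhibition; between -100 and 0 indicates cell death.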 The source made the active and inactive calls. The calls were made as follows: active = growth percent below 10; inactive = the rest.

This test deals with MDA-MB-468 breast. In words: NCI-60 one-dose screen, 48 h (100 = growth as untreated, 0 = no growth, -100 = all killed). The note with it: 10 µM unless noted.
On to `CCOC(=O)C(=O)CC(=O)N1C(=S)NC(=O)C1CC(C)C` (stereo not given), for which the growth was 85.1% (inactive).
The result for `Cc1cc(CCNC=O)c(C)c2c1sc1ccccc12` reads 71.4% (inactive); that for `CCOC(=O)CNN`, 95.7% (inactive); that for `COc1cc(OC)c(S(N)(=O)=O)cc1C(C)=O`, 98.4% (inactive).
Consider `CC(=O)O[C@H]1CC[C@]2(C)[C@H]3CC=C4[C@@H]5CC(C)(C)CC[C@]5(C(=O)NCCNCCN)CC[C@@]4(C)[C@]3(C)CC[C@H]2C1(C)C`, for which the growth was -78.2% (active).
The result for `C=C(C)[C@@H]1CC[C@]2(/C=N/Nc3ccncc3)CC[C@]3(C)[C@H](CC[C@@H]4[C@@]5(C)CCCNC(C)(C)[C@@H]5CC[C@]43C)[C@@H]12` reads 83.7% (inactive); that for `COc1ccc(N=Nc2cc(OC)c(OC)c(OC)c2)cc1`, 80.9% (inactive).
As to `COc1ccc(C(=O)/C=C/c2cn(Cc3ccc(Cl)cc3)c3ccccc23)cc1`, the growth is -28.2% (active).
On to `C=C1C(=O)O[C@H]2[C@H]1CC/C(C(=O)NCCCCCNC(=O)/C1=C/CC[C@@]3(C)O[C@H]3[C@H]3OC(=O)C(=C)[C@@H]3CC1)=C\CC[C@@]1(C)O[C@@H]21`, for which the growth is 94.9% (inactive).
`CCOC(=O)c1ccc(NC(=O)Nc2nccs2)cc1`: the growth is -30.4% (active).
Regarding `C=CCN1C(=O)/C(=C\c2ccc3c(c2)CCC3)SC1=S`, the growth is 116% (inactive).
The result for `COc1ccccc1-n1c(-c2sc(NC(C)=O)nc2C)n[nH]c1=S` reads 124% (inactive).
As to `Cc1ccccc1NC(=O)CN(C)C`, the growth is 107% (inactive).
Turning to `CCOC(=O)C(COS(C)(=O)=O)(COS(C)(=O)=O)C(=O)OCC`, the growth was 122% (inactive).
In the case of `COc1cccc(C2=NN3C(C2)c2ccccc2OC3c2ccc(/C=C3\SC(=O)NC3=O)cc2)c1` (stereo not given), the growth was 102% (inactive).
Take `C=C[C@@H]1C[C@H](O)Cc2c(C)cc(C)cc2N1`: the growth is 91.9% (inactive).
Turning to `Nc1nc2ccccc2c2c(=O)c3cc(Cl)ccc3sc12`, the growth was 21.3% (inactive).
Consider `CC(=O)N(O)c1ccc(/C=C/c2ccccc2)cc1`, for which the growth was -63.5% (active).
As for `O=c1c2cccc3c(Nc4ccc(Br)cn4)ccc(c32)c2nc3ccccc3n12`, the growth is -64.7% (active).
Turning to `C[N+](C)(C)CCCCCCCCCC[N+](C)(C)C`, the growth was 79.6% (inactive).
`COc1ccc2[nH]c(=O)c(/C=C/C(=O)c3ccccc3OC)cc2c1`: the growth is 16.7% (inactive).
For `COc1ccc(NC(=O)c2ccc(NC3=C(c4ccc(Cl)cc4)C(=O)NC3=O)cc2)cc1`, the growth is 88.1% (inactive).
For the compound `CC/C(=C(\CC)c1ccc(OCC[N+](C)(C)C)cc1)c1ccc(OC)cc1`, the growth is 2.58% (active).
Regarding `CC#Cc1nc(Nc2cc(C)[nH]n2)c2ccccc2n1`, the growth is 1.44% [100 µM] (active).
As to `Cc1cc2nc(CC(=O)c3ccncc3)c(=O)[nH]c2cc1C`, the growth was 102% (inactive).
For `O=C(/C=C/c1ccc(F)cc1)Nc1ncc(Cc2ccc(F)cc2)s1`, the growth is 8.11% (active).
Consider `Oc1cc(O)c(Br)cc1Br`, for which the growth is 101% (inactive).
Turning to `O=C(Oc1ccc(Cl)cc1[N+](=O)[O-])Oc1ccc(Cl)cc1[N+](=O)[O-]`, the growth was 114% (inactive).
With `C=C1C(=O)O[C@H]2[C@H]1CC/C(COC(=O)/C=C\C(=O)O)=C\CC[C@@]1(C)O[C@@H]21`, the growth was 110% (inactive).
Regarding `CNC(=O)c1cc(N2CCc3cc(NC(=O)Nc4ccc(Cl)c(Cl)c4)ccc32)ccn1`, the growth is 84.5% (inactive).
For `C=C(C)[C@@H]1CC[C@]2(C(=O)N3CCN(C)CC3)CC[C@]3(C)[C@H](CC[C@@H]4[C@@]5(C)C/C(=C/c6cccnc6)C(=O)C(C)(C)[C@@H]5CC[C@]43C)[C@@H]12`, the growth was 51.5% (inactive).
Take `CCCCCCc1nc2nc(Cl)c(Cl)nc2[nH]1`: the growth was 31.1% (inactive).
As for `N#Cc1ccc(OC(=O)Nc2cc(Cl)cc(Cl)c2)cc1`, the growth is -16.4% [100 µM] (active).
As for `Cc1ccc2c(c1)c(-c1nc(-c3c[nH]c4ncccc34)cs1)cn2C`, the figure is -2.68% (active).
The result for `COc1ccc(CC(=O)Nc2nn3c(-c4cc(C(F)(F)F)cc(C(F)(F)F)c4)nnc3s2)cc1` reads 48.4% (inactive); that for `Cc1cccc(C)c1NC(=O)c1sc2nc3c(cc2c1N)C(=O)CCC3`, 34.3% (inactive).
In the case of `CCCc1[nH]c(-c2cc(N)ccc2Cl)c2c1C(=O)CCCC2`, the growth is 93.7% (inactive).
Take `N=C(N)c1ccc(-c2ccc(-c3cncc4ccccc34)s2)cc1F`: the growth is -90.6% (active).
In the case of `O=C1Nc2c(c(=O)n(-c3ccccc3)c3ccccc23)C(c2ccc(Cl)cc2)N1` (stereo not given), the growth is 119% (inactive).
For `CCCCCCCCCCCCCCCCN=C(CC(=O)O)C(=O)O`, the growth is 95.2% (inactive).
